# Shown are actives, neighbours in structure and some others; about 12% of the full set was active somewhere.
# Sfp PPTase inh = Sfp phosphopantetheinyl transferase inhibition; Q9F4F7; Biochemical Sfp PPTase activity, qHTS; Potency, µM, usual class: inhibitors; actives 3.5% (n = 310,000);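 further: the enzyme is Sfp with the accession as filed and its product quenches rhodamine fluorescence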
#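 With Hepes-Na pH 7.6 buffer containing 10 mM MgCl2, Sfp (15 nM) modified BHQ-2-YbbR (12.5 uM) using rhodamine-CoA (5 uM). Two reads 30 minutes apart at 525/598 nm yielded each well's rate.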
# BAZ2B inh = BAZ2B (human) inhibition | actives 4.4% (n = 360,000) | AlphaScreen BAZ2B-H3K14Ac peptide displacement | Potency, µM (top dose mostly 114 µM), most hits filed as inhibitors | AID 504333; further: nearly all actives have a fitted effect of over 60% in size
#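 BAZ2B 50 nM plus b-H3(5-23)K14Ac 50 nM, PBS pH 7.4/0.01% Tween-20, 30 min RT; compound added (max 110 uM), 30 min RT; streptavidin donor/Ni-chelate acceptor beads 10 ug/mL final, 20 min dark; AlphaScreen read.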
# JMJD2A Tudor inh = blocks the human JMJD2A Tudor domain; O75164; AlphaScreen JMJD2A-Tudor / H3K4me3 peptide binding; Potency, µM (top dose mostly 114 µM), usual class: inhibitors; actives 4.4% (n = 390,000); AID 504339; further: nearly all actives have a fitted effect of over 50% in size
# HP1b binding inh = HP1-beta chromodomain-methylated histone interaction inhibition; P83916; AlphaScreen HP1-beta / biotin-H3K9me3 peptide binding; Potency, µM (doses to about 114 µM), hits mostly inhibitors; actives 0.56% (n = 390,000); AID 540317; further: nearly all actives have a fitted effect of over 70% in size
#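 AlphaScreen: HP1-beta (50 nM) preformed 30 min with biotin-H3(1-18)K9me3 peptide (50 nM) in PBS pH 7.4, 0.01% Tween-20. Compound added for 30 min at RT, then streptavidin donor/nickel chelate acceptor beads (10 ug/mL) for 30 min.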
# G9a block = blocks human histone lysine methyltransferase G9a. Q96KQ7. G9a H3K9 monomethylation, AlphaScreen, 2 h. Potency, µM (series often up to 102 µM), most hits filed as inhibitors. actives 8.8% (n = 350,000). AID 504332; further: nearly all actives have a fitted effect of over 75% in size
#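 AlphaScreen read-out: biotin-H3K9 peptide (500 nM) methylation by 20 nM enzyme with 20 uM SAM, 2 h at room temperature after 15 min compound preincubation; anti-monomethyl H3K9 antibody plus donor/acceptor beads, 10 min dark.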
# L3MBTL1 inh = L3MBTL1 (human) inhibition; AlphaScreen L3MBTL1–H3K9me1 peptide binding; Potency, µM (highest dose often 57.1 µM), hits mostly inhibitors; actives 0.66% (n = 230,000); further: nearly all actives have a fitted effect of over 60% in size
# Target sequence (Q9Y468 whole entry, looked up): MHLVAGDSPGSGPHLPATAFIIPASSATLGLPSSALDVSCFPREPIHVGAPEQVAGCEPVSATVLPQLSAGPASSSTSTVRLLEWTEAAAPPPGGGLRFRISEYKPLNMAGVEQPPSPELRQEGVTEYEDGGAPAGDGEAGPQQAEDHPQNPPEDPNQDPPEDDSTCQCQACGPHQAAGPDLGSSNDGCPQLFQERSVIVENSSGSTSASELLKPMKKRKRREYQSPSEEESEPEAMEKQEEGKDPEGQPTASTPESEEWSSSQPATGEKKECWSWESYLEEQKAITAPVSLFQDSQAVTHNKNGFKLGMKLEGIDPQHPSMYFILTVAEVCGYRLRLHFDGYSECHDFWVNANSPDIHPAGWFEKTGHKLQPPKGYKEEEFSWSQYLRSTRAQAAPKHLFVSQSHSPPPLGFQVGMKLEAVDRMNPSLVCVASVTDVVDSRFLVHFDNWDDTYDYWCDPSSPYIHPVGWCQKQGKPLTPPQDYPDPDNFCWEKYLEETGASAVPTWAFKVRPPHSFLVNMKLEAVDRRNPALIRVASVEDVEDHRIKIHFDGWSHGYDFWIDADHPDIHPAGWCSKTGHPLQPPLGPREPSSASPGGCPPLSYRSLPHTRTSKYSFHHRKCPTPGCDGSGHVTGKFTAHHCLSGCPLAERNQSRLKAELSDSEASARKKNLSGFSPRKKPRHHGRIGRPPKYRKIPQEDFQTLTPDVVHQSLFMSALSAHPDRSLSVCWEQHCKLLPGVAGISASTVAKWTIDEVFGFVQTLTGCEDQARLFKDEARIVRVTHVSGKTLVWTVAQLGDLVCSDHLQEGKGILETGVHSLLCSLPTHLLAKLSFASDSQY
#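 L3MBTL1 50 nM + b-AHA-H3(1-15)K9me1 75 nM, 30 min RT; compound added, 30 min RT; streptavidin donor/Ni-chelate acceptor beads 10 ug/mL each final, 30 min RT dark; AlphaScreen read.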
# A number is an active result; 0 = inactive; ? = inconclusive; - = no result given; [ ] = dose if it differs, or a comment. The call rests on the fitted dose curve; in most records, active means well fitted curve in the direction sought with a large enough effect; inconclusive means small, poorly fitted or top-dose-only effect, or another doubt; inactive means no such curve, though single readings can be large; an effect the other way counts as inactive or inconclusive.
SMILES,Sfp PPTase inh,BAZ2B inh,JMJD2A Tudor inh,HP1b binding inh,G9a block,L3MBTL1 inh
Cc1cc(C(=O)Nc2nc(-c3ccccn3)cs2)ccc1[N+](=O)[O-],0,28µM,0,0,40µM,-
COC(=O)[C@@]1(Cc2ccc(F)cc2)[C@H]2c3cc(C(=O)N(C)C)n(CCCNc4ccc(C(F)(F)F)cc4Cl)c3C[C@H]2CN1C(=O)c1ccccc1,0,-,-,-,-,-
O=C(NCc1ccco1)c1cccc(NC(=O)c2ccco2)c1,0,0,0,0,56µM,-
COc1cccc(C2=Nn3c(nnc3-c3cc(OC)ccc3OC)SC2)c1,0,-,0,-,-,-
CCc1ccc(N2CC(C(=O)N/N=C/c3cc([N+](=O)[O-])ccc3O)CC2=O)cc1 (stereo unspecified),0,50.1µM,39.8µM,0,0,?
COc1cccc(C(=O)N2CCN(C(=O)c3cccc(F)c3)CC2)c1,0,0,0,0,0,0
CC(=O)c1ccc(NC(=O)CSC2=Nc3ccccc3N=C(c3ccc(F)cc3)C2)cc1,-,0,0,0,0,-
NC(N)=NCCC[C@H](NC(=O)CNC(=O)c1ccccc1)C(=O)Nc1cc(C(F)(F)F)ccc1Cl,-,-,0,-,-,-
Cc1cc(N2CCOCC2)nc2ccc(NC(=O)C3CCCCC3)cc12,-,-,0,0,-,-
CCCCOc1cccc(C(=O)N(Cc2ccc(C)o2)c2ccccn2)c1,-,0,0,0,0,-
CCN(CC)c1ccc(C(=O)NNC(=O)CCNC(=O)c2ccccc2)cc1,-,0,0,0,0[12.7 µM],0
C=CC(C)(C)c1c2occc2c(O)c2ccc(=O)oc12,-,-,0,0,-,0
Cc1ccc(C(=O)NNC(=O)CSc2nnc3c(n2)[nH]c2ccc(F)cc23)cc1,?,?,20µM,0,-,0
Cc1cccc(NC(=S)N2CCCCC2c2cccnc2)c1C (stereo unspecified),0,0,0,0,0,0
CCN(CCCNC(=O)C1CCC(=O)N1Cc1ccc(C)cc1)c1cccc(C)c1 (stereo unspecified),0,?,?,0,0[0.501 µM],0
COc1ccc(C(=O)N2CCC[C@@]3(CCN(C(=O)Nc4ccccc4)C3)C2)cc1,0,-,-,-,0[12.7 µM],-
CC(=O)Nc1ccc2c(c1)C(=Nc1ccccc1)c1ccccc1-2,-,-,35µM,0,-,-
O=C1/C(=C/c2ccco2)N=C(N2CCCCC2)N1c1ccccc1,?,79.4µM,0,0,?,0
C=CCn1c(SCC(=O)N(C)C2CCS(=O)(=O)C2)nnc1-c1ccccc1 (stereo unspecified),-,0,0,0,56µM,0
C#CCOCCOCCOCCNc1nc(N2CCN(C(=O)C(Cc3cc4ccccc4[nH]3)n3cc(C(N)C(C)CC)nn3)CC2)nc(N2CCN(C(=O)C(Cc3cc4ccccc4[nH]3)n3cc(C(N)C(C)CC)nn3)CC2)n1 (stereo unspecified),17.8µM,28.2µM,28.2µM,?,0,?
O=C(CC1N=C2c3ccccc3N=C(SCC(=O)Nc3ccccc3F)N2C1=O)NCc1ccc2c(c1)OCO2 (stereo unspecified),-,?,0,0,13µM,-
Cc1nc(N2CCN(C)CC2)c2cc(-c3ccccc3)sc2n1,?,0,0,0,50µM,-
O=C(NC(=O)c1ccc(Cl)cc1)Nc1cc(N2CCCCC2)ncn1,-,-,79µM,0,-,-
COc1ccc(N2CCN(C(=O)c3ccc4c(c3)NC(=O)C(CSCc3ccc(C)cc3)N4)CC2)cc1 (stereo unspecified),40µM,?,-,-,7.9µM,-
CCN(CC)C(=O)c1sc2c(c1C)c(=O)n(-c1ccc(C)c(C)c1)c(=O)n2Cc1cccc(Cl)c1,-,0,?,0,0,-
SMILES,Sfp PPTase inh,BAZ2B inh,JMJD2A Tudor inh,HP1b binding inh,G9a block,L3MBTL1 inh
COc1ccc(C(NC(=O)c2ccco2)c2ccc(OC)c(OC)c2)cc1 (stereo unspecified),0,0,0,0,0[12.7 µM],0[11.4 µM]
O=C(NCCc1ccccc1Cl)C1CCN(c2nc3ccccc3nc2C(F)(F)F)CC1,-,0,0,0,0,-
O=C(NCCc1ccccc1)/C(=C/c1ccco1)c1ccccc1,6.31µM,?,0,0,10µM,0
COc1cc(CNC2CCCc3ccccc32)cc(OC)c1OC (stereo unspecified),50µM,71µM,10µM,?,?,0
CCCCC(CC)CNC(=O)c1ccc(Cn2c(=O)[nH]c3cc(OC)c(OC)cc3c2=O)cc1 (stereo unspecified),-,0,0,0,0,-
CN1CCN(c2ncc3nc(CCc4ccccc4)c(=O)n(Cc4cccs4)c3n2)CC1,28.2µM,-,-,-,0[12.7 µM],-
Cc1nc(NS(=O)(=O)c2ccccc2)sc1NC(=O)OC(C)C,50µM,0,0,0,0[0.0925 µM],0
O=C(Nc1ccc(Nc2ccccc2)cc1)C1CC1,0,?,?,0,25µM,0
COc1ccc(Nc2nc(C(=O)N(CCO)Cc3ccccc3)cs2)cc1,0,50µM,0,0,45µM,0
COc1ccc(Cl)cc1C(=O)NCC(c1ccc(N(C)C)cc1)N1CCCC1 (stereo unspecified),-,0,0,0,0,-
CCN1CCN(CC(=O)Nc2ccc(N(C)C)cc2)CC1,0,?,7.1µM,0,?,0
Cc1ccc(C(=O)Nc2nnc(-c3ccco3)o2)cc1,0,50µM,?,0,0,0
COc1ccccc1CCn1c(=O)c(C)nc2cncnc21,0,-,-,-,0[12.7 µM],-
CCCCCCC(=O)Nc1nc(C)c(-c2csc(Nc3ccc(Cl)cc3)n2)s1,0,?,?,?,?,0
CCC(C)NCCCCOc1cc(C)cc(C(C)C)c1 (stereo unspecified),0,?,8.91µM,?,11.2µM,0
COc1cccc(-n2c(-c3ccc(Cl)cc3)cc3c2CC(C)(C)CC3=O)c1,-,8.9µM,8.9µM,0,?,-
COc1ccc(NS(=O)(=O)c2cc(NC(=O)c3ccc(=O)[nH]c3)ccc2N2CCCC2)cc1,0,39.8µM,?,0,-,-
CCOC(=O)C1CCN(Cc2nc3ccc([N+](=O)[O-])cc3c(=O)n2-c2ccc(OC)cc2OC)CC1,0,0,0,0,32µM,-
Nc1ncc(N=Nc2cc(C(=O)O)ccc2Cl)s1,?,89µM,?,?,0,-
COc1ccc(Oc2ncc3nc(-c4cn(C)c5ccccc45)c(=O)n(C)c3n2)cc1,0,-,-,-,0[0.501 µM],-
Cc1cc(C(=O)O)ccc1-n1c(C)cc(/C=C2\SC(=O)NC2=O)c1C,0,0,0,0,?,0
Cc1ccc(-c2nc(N)sc2-c2ccc(C)cc2)cc1,0,?,?,0,50µM,0
CC(C)=CCn1cnc2c1c(=O)n(C)c(=O)n2C,0,-,-,-,-,-
Cc1nn2c(C)c(C(=O)NC(C)c3ccccc3)cnc2c1-c1ccc(F)cc1 (stereo unspecified),-,0,0,0,0,-
OCCN1CCN(CC(O)COCCOc2ccc(Br)cc2)CC1 (stereo unspecified),0,0,17.8µM,?,0,0
SMILES,Sfp PPTase inh,BAZ2B inh,JMJD2A Tudor inh,HP1b binding inh,G9a block,L3MBTL1 inh
C/C(CC(=O)Nc1ccc(N(C)C)cc1)=N\NC(=O)c1ccccn1,0,56µM,?,?,50µM,0
Cc1ccc(N2C(SCC(=O)O)=NC(=Nc3cccc(C)c3)C23CCCC3)cc1,?,20µM,10µM,14µM,0,-
COc1ccc(CNC(=O)Cn2ncn3c(cc4ccccc43)c2=O)cc1,0,0,0,0,-,-
COC(=O)c1ccc(Cn2c(C)cc(C)[n+]2C)o1,0,?,40µM,0,?,-
COc1ccc(CN(C)C(=O)CNC(=O)c2sc3ccccc3c2Cl)c(OC)c1OC,-,-,89µM,0,-,-
C=CCNCc1cc(=O)n2c(-c3ccccc3)csc2n1,0,50.1µM,3.55µM,?,?,-
O=C(O)c1ccccc1C(=O)NCc1ccc(F)cc1,0,0,0,0,0,0
O=C(CCN1C(=O)/C(=C/c2ccccc2)SC1=S)Nc1ccccn1,0,?,?,0,0,-
